From PubChem BioAssay AID504408 (Broad Institute, 2011)
The whole screen tested about 300,000 compounds, of which about 5,200 (1.7%) were called active.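 How the source made its calls: active means mean replicate activation of at least 50% with a set share of replicates each reaching 50%; inconclusive means only one of those two conditions met; inactive means mean below 50% and too few replicates reaching it.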 This excerpt belongs to a sample that is enriched for actives.

test: HSF-1 response element luciferase induction – NIH3T3-HGL cells, MG132 stress, luminescence, single point, primary screen (AID 504408); details: NIH3T3-HGL HSF-1 luciferase reporter, MG132, 8 h; at 9 µM; active compounds read high; 100% = twice DMSO control signal;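 further: 0% = median of the neutral control wells and 100% = twice that signal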

SMILES	activation
Cc1ccc(N2C(=O)SC(N(CC(=O)O)c3ccc(C)cc3)C2=O)cc1 (stereo unspecified)	96.4% (active)
N#CCCN(C(=O)COC(=O)C1CCN(c2ccc(C(F)(F)F)cn2)CC1)c1ccc(F)cc1	9.78% (inactive)
Cc1ccc(O)c(NC(=O)COc2cc(C)ccc2C)c1	76.7% (active)
CCN(C(=O)CSc1ncnc2c1cnn2-c1ccccc1)C1CCS(=O)(=O)C1 (stereo unspecified)	-4.69% (inactive)
Cc1ccc(S(=O)(=O)N(C)C)cc1NC(=O)COC(=O)/C=C/c1cccs1	-10.8% (inactive)
CC(=O)CC(CC(=O)NC1CCCCC1)c1ccccc1 (stereo unspecified)	-2.27% (inactive)
O=C(Nc1ccccc1)c1ccc2c(c1)OCCCO2	12.7% (inactive)
CCOC(=O)N1CCN(C(=O)CSc2nc(=O)n3cccc(C)c3n2)CC1	-0.428% (inactive)
C=CCNC(=O)C1CC2c3ccccc3C1c1ccccc12 (stereo unspecified)	0.377% (inactive)
CC(Oc1ccc(Br)cc1)C(=O)NCC(c1ccco1)N1CCCCC1 (stereo unspecified)	12.7% (inactive)
COc1ccc(CCNc2nc(-c3cccc(NC(C)=O)c3)cs2)cc1OC	-4.33% (inactive)
CCOc1ccc(C(C)=O)cc1COC(=O)CN1C(=O)NC2(CCCC2)C1=O	-13.7% (inactive)
O=C(c1cc(-c2ccco2)nc2ccccc12)N(Cc1nnc(-c2ccc(Cl)cc2)o1)C1CC1	16.1% (inactive)
Cc1cccc(Nc2nc3c(S(=O)(=O)c4ccccc4)nnn3c3ccccc23)c1C	8.48% (inactive)
COc1ccc(C2=NN(C(C)=O)C(c3ccccc3)C2)cc1 (stereo unspecified)	21.6% (inactive)
Cc1ccc(-c2cc(C(=O)NC3CCN(Cc4ccccc4)CC3)c3ccccc3n2)cc1	11.6% (inactive)
Cc1cccc(C(=O)NCc2nnc(SC(C)C(=O)Nc3nnc(C)s3)n2C)c1 (stereo unspecified)	-1.45% (inactive)
O=C(Nc1ccccc1N1CCOCC1)c1csc2c1CCCC2	6.54% (inactive)
Cc1cc(C)c2nc(NC(=O)C3CCCO3)sc2c1 (stereo unspecified)	61.5% (active)
COc1cccc(/C=C/c2ccc3ccccc3n2)c1OC(C)=O	-16.6% (inactive)
COc1ccc(S(=O)(=O)NCC(c2ccc(C)cc2)N2CCN(C)CC2)cc1OC (stereo unspecified)	5.43% (inactive)
COc1ccc(-c2csc(NC3OC(=O)c4ccccc43)n2)cc1 (stereo unspecified)	20.2% (inactive)
COc1ccc(Cl)cc1NC(=O)CN(C)C(=O)CCCc1c[nH]c2ccccc12	60.8% (active)
Cc1ccc(SCCC(=O)Nc2cc(C)on2)cc1	-5.42% (inactive)
O=C(NNC(=S)Nc1ccc(Br)cc1Cl)c1ccco1	59% (active)
CC1=C(/C=C/C(C)=C/C=C/C(C)=C/C=C/C=C(C)/C=C/C=C(C)/C=C/C2=C(C)CCCC2(C)C)C(C)(C)CCC1	54.5% (active)
